Only some compounds are listed: those with a hit (about 19% of all), similar ones and a draw of the others.
HT1080 IDH1KD tx – kills HT-1080 cells with IDH1 knockdown | HT-1080 IDH1 knockdown viability, ATP luminescence, 48 h | Potency, µM (series often up to 46.1 µM), inactives show top-dose activity, negative = toxicity, usual class: cytotoxic | 360,000 compounds, 2% hits | AID 686971;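 also: potency is read from the fitted curve at half-maximal effect; 0% = DMSO wells and -100% = cell-free medium wells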
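CellTiter-Glo luminescence after 48 h compound exposure at 37 degrees C of IDH1-knockdown HT-1080 cells in 5% FBS RPMI. %Activity scaled between DMSO wells and cell-free media wells, with curves fitted and assigned curve classes.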
IL1B secr inh – blocks inflammasome-driven IL-1 beta release. 360,000 compounds, 4.7% hits. AID 743279. THP-1 LPS/ATP IL-1B secretion, AlphaLISA, 16 h; stronger effect = lower value. activity change, % at 57.5 µM; in the data active = activity change below about -50%; inconclusive = mostly about -30% to -49%
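THP-1 cells pretreated 1 hr with compounds (up to 57.5 uM final), then stimulated with LPS (250 ng/mL final) plus ATP (1.25 mM final); secreted IL-1B measured by AlphaLISA after 16 hr, decreased signal indicating inhibition.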
DT40 TDP1 no CPT – qHTS for Inhibitors of human tyrosyl-DNA phosphodiesterase 1 (TDP1): qHTS in cells in absence of CPT | DT40 Tdp1-/- hTDP1 cells, no CPT, ATP luminescence, 48 h | 420,000 compounds, 15% hits | Potency, µM (top dose mostly 46.2 µM), for inactives: at the highest dose activity change, negative = growth inhibition, most hits filed as inhibitors; also: potency is read from the fitted curve at half-maximal effect; nearly all actives have a fitted effect of over 55% in size
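Cells were dispensed at 400 per well, compounds added by pin tool, plates incubated ≥48 hr at 37 °C, then CellTiter-Glo added for 30 min at room temperature before luminescence reading. Line: DT40 Tdp1-/- complemented with hTDP1; camptothecin omitted.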
HT1080-NT tox – kills 2HG-producing HT-1080-NT fibrosarcoma cells | HT-1080-NT fibrosarcoma viability, CellTiter-Glo ATP luminescence, 48 h | Potency, µM (titrated, usually from 46.1 µM), for inactives: at the highest dose activity, negative = less viability, hits mostly cytotoxic | 360,000 compounds, 1.6% hits | AID 686970;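 also: NT is the 2HG producing partner of a matched IDH1 knockdown line; potency is read from the fitted curve at half-maximal effect; 0% = DMSO-treated cells and -100% = media-only wells without cells; nearly all actives have a fitted effect of over 55% in size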
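Viability by CellTiter-Glo luminescence after 48 h compound exposure at 37C of HT-1080-NT cells (750/well, RPMI, 5% FBS). % activity scaled between DMSO wells and medium-only wells, then curve-fitted and categorized by curve class.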
TDP1 cell CPT – growth inhibition of DT40 Tdp1-/-;hTDP1 cells with camptothecin (screen for TDP1 inhibitors). chicken DT40 Tdp1-/-;hTDP1 cells + 20 nM CPT, ATP luminescence, 48 h. Potency, µM (series often up to 46.2 µM), without a hit: top-dose activity change, negative = growth inhibition, actives largely listed as inhibitors. 420,000 compounds, 12% hits. AID 686979; also: potency is read from the fitted curve at half-maximal effect; nearly all actives have a fitted effect of over 55% in size
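Chicken DT40 Tdp1-/- cells complemented with human TDP1, 400 cells/well, exposed to compounds plus 20 nM camptothecin for at least 48 h at 37 C; viability read as ATP content by CellTiter-Glo luminescence.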
* hit, by the source's call; ? = inconclusive; . = no result given; [ ] = remark or other dose. Unless noted, calls follow the shape of the dose curve; as a rule, active = well fitted curve in the direction sought with a large enough effect; inconclusive = small, poorly fitted or top-dose-only effect, or another doubt; inactive = no such curve, though single readings can be large; an effect the other way counts as inactive or inconclusive. Unless noted, % is scaled to controls: 0 for no effect and ±100 for the full control effect.

SMILES	HT1080 IDH1KD tx	IL1B secr inh	DT40 TDP1 no CPT	HT1080-NT tox	TDP1 cell CPT
CN(c1ccc(OCC(=O)Nc2ccc(S(N)(=O)=O)cc2)cc1)S(=O)(=O)c1ccc(F)cc1	-1.9%	20.4	?	-4.4%	?
COc1ccc(C(CNc2ccc(S(=O)(=O)N3CCN(C)CC3)cc2[N+](=O)[O-])N(C)C)cc1 (stereo not given)	5.1%	-11.7	20.6µM*	-3.9%	-11.7%
O=C(c1ccco1)N(CC1CCCO1)c1nc(-c2ccccc2)cs1 (stereo not given)	?	-10.0	23.1µM*	?	?
CC(=O)N1N=C(c2ccc(Cl)cc2)CC1c1ccco1 (stereo not given)	-1.8%	-9.9	?	-4.0%	16.4µM*
Cc1sc2nc(CSCC(=O)Nc3ccccc3C#N)[nH]c(=O)c2c1C	0.9%	1.4	16.4µM*	0.5%	?
O=C(C[C@H]1C(=O)N(Cc2ccccc2)C[C@@H]1c1ccc(Br)cc1)Nc1ccc(Br)cc1	?	-14.7	25.9µM*	-12.9%	25.9µM*
CC(=O)Nc1cccc(C(=O)OC(C)C(=O)NCc2ccc3c(c2)OCO3)c1 (stereo not given)	-15.1%	21.9	-0.6%	1.2%	-2.8%
Cc1cc(C)c(S(C)(=O)=O)c(Oc2cccc(C(F)(F)F)c2)n1	5.7%	25.0	-2.1%	-1.6%	?
CC(C)=C1C2CCC1C1C(=O)N(c3ccc4c(c3)OCO4)C(=O)C21 (stereo not given)	2.9%	0.9	-24.8%	5.6%	-5.0%
CCN1/C(=C\C=C(C(C)=O)C(C)=O)Sc2ccccc21	-11.3%	-6.7	?	1.9%	?
COC(=O)c1ccc2nc(-c3cccc(Br)c3)c(CC3CCCCC3)n2c1	-1.1%	60.0	?	7.6%	?
COC(=O)C1=C(C)NC(C)=C(C(=O)OCC(C)C)C1c1ccccc1[N+](=O)[O-] (stereo not given)	25.9µM*	-65.0*	5.17µM*	16.4µM*	6.51µM*
COC(=O)/C=C/C(C)=C/C=C/C(C)=C/C=C/C=C(C)/C=C/C=C(C)/C=C/C(=O)O	.	.	?	.	-10.3%
C[C@@H]1C(c2ccc(F)cc2)=NN(c2ccccc2)[C@H]1C(=O)N1CCOC1=O	-26.7%	-15.4	-7.8%	-18.4%	13.4%
Cc1ccc(CNc2ncccc2-c2nc(-c3ccc(Cl)cc3)no2)cc1	.	.	-7.1%	.	-10.8%
OCC1(Cc2cccc(C(F)(F)F)c2)CCN(Cc2cc(F)cc(F)c2)CC1	?	-77.5*	?	18.4µM*	?
CCc1ccc(CN(C)CC(=O)Nc2ccc3c(c2)CCC3)cc1	-0.4%	18.6	?	-5.2%	?
COc1ccc(-c2nnc3ccc(SCC(=O)N4CCCCCC4)nn23)cc1OC	-1.6%	-64.7*	?	-3.0%	-29.4%
COc1ccc(C)cc1NC(=O)c1nnn(Cc2cccc(Br)c2)c1N	.	.	-22.9%	.	-23.3%
OC[C@@H]1O[C@@H](n2cnc3c(NC4CCCC4)ncnc32)[C@H](O)[C@H]1O	.	.	-16.2%	.	0.6%
CC(C)N1C(=O)S/C(=C/c2cccnc2)C1=O	2.9%	-29.1	-29.5%	9.4%	-25.1%
Cc1nc2ccn(Cc3ccco3)c(=O)c2cc1C(=O)NCc1ccccc1	.	.	-14.6%	.	-25.2%
CCOC(=O)c1sc2ncnc(N3CCN(C)CC3)c2c1C	-3.7%	?	?	-2.1%	?
COc1ccc(-c2csc(N(CC3CCCO3)C(=O)c3ccccc3)n2)cc1 (stereo not given)	-22.0%	25.8	?	-22.9%	?
Cc1ccc(C)c(-n2c(-c3csc(C)c3)n[nH]c2=S)c1	10µM*	-1.5	-16.7%	?	-36.4%
SMILES	HT1080 IDH1KD tx	IL1B secr inh	DT40 TDP1 no CPT	HT1080-NT tox	TDP1 cell CPT
O=c1c2cn[nH]c2nc(SCc2cc(=O)n3cc(Br)ccc3n2)n1-c1ccc(Br)cc1	?	-51.0*	?	-22.8%	?
CCNC(=O)C1(C)CCN(Cc2cccc(C(F)(F)F)c2)C1 (stereo not given)	8.2%	0.0	-26.3%	16.0%	-26.4%
CSC(SC)=C(C(C)=O)C(=O)c1ccc(C)cc1	-1.2%	-50.2*	?	-1.3%	-2.1%
O=C(c1ccc(CS(=O)Cc2ccc(Cl)cc2)o1)N1CCN(c2cccc(Cl)c2)CC1 (stereo not given)	?	-83.4*	-27.7%	?	?
Cn1c(=O)n(C)c2cc(N3CCCCC3)c(NC(=O)c3ccccc3)cc21	23.4%	31.5	?	?	29.1µM*
OC(c1ccc(-c2ccccc2)cc1)c1ncc(-c2ccc(F)cc2)[nH]1 (stereo not given)	?	27.2	?	?	29.1µM*
COc1ccc(NC(=O)Nc2nnc(-c3ccco3)s2)cc1	-0.1%	32.5	4.5%	-0.8%	0.0%
NC(=O)NC(CC(=O)NNC(=O)c1ccccn1)c1ccccc1Cl (stereo not given)	-4.1%	52.8	8.9%	-4.1%	-10.5%
Cc1cc(NC(=O)CSc2nnc(-c3c[nH]c4ccccc34)n2C)no1	1.8%	21.8	-26.1%	5.7%	-22.4%
C=CCNc1ncnc2c1ncn2C1OC(CO)C(O)C1O (stereo not given)	18.4µM*	65.9	20.6µM*	9.2µM*	18.4µM*
O=C(Nc1cccc(C(F)(F)F)c1)C1Cc2c(-c3ccccc3)ccnc2O1 (stereo not given)	23.1µM*	-3.1	25.9µM*	?	?
Cc1ccc(/C=C(\NC(=O)c2ccccc2)C(=O)NC2CCN(Cc3ccccc3)CC2)o1	14.2%	-20.7	5.4%	11.8%	2.8%
CC(C)=C1C2C=CC1C1C(=O)N(c3ccc4c(c3)OCO4)C(=O)C21 (stereo not given)	1.0%	5.6	20.6µM*	-4.5%	?
COCc1c(C(=O)NC2CCCC2)cnn1-c1nccc(-c2cc(C)sc2C)n1	.	.	?	.	-11.5%[9.04 µM]
COC(CNC(=O)c1cc(S(=O)(=O)N2CCc3ccccc32)ccc1F)OC	14.6%	1.4	0.2%	21.8%	?
CCOC(=O)c1ccc(N2C(=O)Cc3ccccc3C2=O)cc1	9.4%	-11.1	?	16.6%	?
COc1cc(OC)c(NC2(c3ccccc3)C(=O)c3ccccc3C2=O)cc1Cl	.	.	-6.1%	.	2.9%
Cc1ccc(-n2c(SCc3ccccc3F)nc3[nH]ncc3c2=O)cc1Cl	.	.	14.6µM*	.	20.6µM*
Cc1ccc(SCC(=O)Nc2ccc(F)cc2[N+](=O)[O-])cc1C	12.2%	15.5	-26.2%	16.6%	22.1%

High-throughput results deposited in PubChem by National Center for Advancing Translational Sciences (NCATS).
